Rango-impB inh: inhibitors of Rango-importin beta complex formation | Rango CFP/YFP FRET sensor + importin beta, 45 min | Potency, µM (titrated, usually from 92.2 µM) | Q14974 | AID 540263 | actives 0.031% (n = 340,000); calls by dose curve; note: nearly all actives have a fitted effect of over 15% in size
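FRET biosensor Rango (snurportin 1 IBB between N-terminal EYFP and C-terminal Cerulean), 50 nM in PBS/1 mM DTT/0.02% Tween-20/0.1% BSA, preincubated 5 min RT with compound; 0.125 microM importin beta added, 45 min RT, CFP/YFP FRET ratio read.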
PI5P4K alpha inh: PI5P4K alpha (human) kinase inhibition | P48426 | PI5P4Kalpha enzyme, ADP-Glo luminescence, 60 min; hits give low values | max response, % | actives 1.2% (n = 330,000) | AID 652105; active = max response of -50% or lower; inconclusive = between -30% and -50%; inactive = -30% or higher; note: value at the top dose of about 77 µM
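Human PI5P4Kalpha with substrate in 0.038 M HEPES pH 7.4, 0.28 mM EGTA, 0.1% CHAPS, 5% DMSO; reaction started with 5 microM ATP (final), 60 min at room temperature. ADP formed read by ADP-Glo luminescence.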
VDR inhibitor: blocks the human vitamin D receptor. P11473. actives 0.93% (n = 400,000). AID 504847. VDR-SRC2-3 peptide fluorescence polarization, 2 h. Potency, µM, usual class: inhibitors
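Fluorescence polarization assay measuring small-molecule disruption of VDR binding to the coregulator peptide SRC2-3. Compounds were pin-transferred (23 nl) into the reagent mix and incubated 2 h at room temperature before reading.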
KAT2A inh: inhibitors of human GCN5L2 histone acetyltransferase; AID 504327; GCN5L2 HAT assay, ThioGlo1 CoA-SH fluorescence; Potency, µM (series often up to 58.9 µM), actives largely listed as inhibitors; actives 0.21% (n = 390,000); Q92830
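GCN5L2 (20nM final) in 50mM HEPES, 0.1mM EDTA pH 7.5, 0.01% Tween-20 was preincubated 15 min at room temperature with compound, then given ThioGlo1 (50uM), H3(1-25) peptide (75uM) and acetyl-CoA (70uM); CoA-thiol fluorescence (Ex340/Em540) was read at 0 and 20 min.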
Rango release inh: inhibition of RanGTP-driven Rango-importin beta dissociation | actives 0.071% (n = 340,000) | O95149+P62826 | Potency, µM (titrated, usually from 46.1 µM) | Biochemical FRET Rango-importin beta, RanGTP-induced dissociation; calls by dose curve; note: nearly all actives have a fitted effect of over 45% in size
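Recombinant Rango FRET biosensor (EYFP–snurportin 1 IBB–cerulean CFP10) at 0.1 uM premixed with 0.25 uM importin beta in PBS, 1 mM DTT, 0.02% Tween-20, 0.1% BSA. Compound added 5 min; RanGTP-RCC1 (0.6 uM Ran, 2 mM GTP, 0.2 uM RCC1) then triggers release, read at 45 min.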
PLK1 PBD inh: PLK1 (human) polo-box domain binding inhibition | P53350 | Plk1 PBD binding of FITC phosphopeptide, fluorescence polarization | Potency, µM, hits mostly inhibitors | actives 2.8% (n = 360,000); note: series mostly up to about 57 µM; nearly all actives have a fitted effect of over 65% in size
Target sequence (P53350 whole entry, looked up, the tested form may be a part): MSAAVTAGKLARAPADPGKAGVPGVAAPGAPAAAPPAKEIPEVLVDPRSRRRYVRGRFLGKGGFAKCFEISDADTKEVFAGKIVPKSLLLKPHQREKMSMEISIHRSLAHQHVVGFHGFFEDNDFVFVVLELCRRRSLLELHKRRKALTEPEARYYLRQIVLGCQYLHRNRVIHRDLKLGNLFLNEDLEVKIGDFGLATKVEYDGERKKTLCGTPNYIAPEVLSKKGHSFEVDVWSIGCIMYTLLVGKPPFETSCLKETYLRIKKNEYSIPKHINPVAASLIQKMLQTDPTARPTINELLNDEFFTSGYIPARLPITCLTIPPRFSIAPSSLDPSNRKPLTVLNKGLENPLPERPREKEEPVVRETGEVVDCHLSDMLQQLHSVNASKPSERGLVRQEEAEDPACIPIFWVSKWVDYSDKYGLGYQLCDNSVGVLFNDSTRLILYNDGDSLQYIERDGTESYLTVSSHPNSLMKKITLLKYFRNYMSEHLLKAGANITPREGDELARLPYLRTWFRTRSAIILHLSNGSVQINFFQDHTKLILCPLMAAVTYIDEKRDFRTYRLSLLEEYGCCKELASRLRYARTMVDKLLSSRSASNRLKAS
A number is an active result; . = inactive; ? = inconclusive; / = not tested or not shown. Compounds with a hit are over-represented: about 3.6% of the library has one in this group of screens. Unless noted, calls come from the whole dose curve; as a rule, active = well fitted curve in the direction sought with a large enough effect; inconclusive = small, poorly fitted or top-dose-only effect, or another doubt; inactive = no such curve, though single readings can be large; an effect the other way counts as inactive or inconclusive.

SMILES	Rango-impB inh	PI5P4K alpha inh	VDR inhibitor	KAT2A inh	Rango release inh	PLK1 PBD inh
CC(C)(C)c1cc(CCC(=O)N2CCCC2)cc(C(C)(C)C)c1O	.	.	.	.	.	.
O=C(C#Cc1ccccc1)c1ccco1	.	.	22.4µM	.	.	3.36µM
CCOC(=O)C1CCN(C(=S)Nc2ccc(S(N)(=O)=O)cc2)CC1	.	.	.	.	.	21µM
CCNc1nc(NC(N)=S)nc(NC(C)(C)C)n1	.	.	.	.	.	26.7µM
CC(=O)Nc1ccc(NC(=O)C(C)c2cccc(C(=O)c3ccccc3)c2)cc1 (stereo unspecified)	.	.	.	.	.	.
CC1=C(C(=O)Nc2cccnc2)C(c2ccc(F)cc2)n2nc(SCc3ccccc3)nc2N1 (stereo unspecified)	/	/	.	.	/	/
Cc1cc(C)c(NC(=O)CN(C)CC(=O)Nc2cccc(S(=O)(=O)N(C)c3ccccc3)c2)c(C)c1	.	.	.	.	.	.
CCCn1c(/C=C/c2ccco2)nc2ccccc21	?	-52	.	.	?	.
COc1cccc(N2CCN(C(=O)c3cc4c(=O)n(Cc5cccs5)ccc4nc3C)CC2)c1	/	/	.	.	/	/
CSCC[C@H](NC(=O)[C@H](Cc1c[nH]c2ccccc12)NC(=O)CNC(=O)[C@H](Cc1ccc(O)cc1)NC(=O)[C@H](C)NC(=O)[C@H](CCC(=O)O)NC(=O)[C@H](CCC(=O)O)NC(=O)[C@H](CCC(=O)O)NC(=O)[C@H](CCC(=O)O)NC(=O)[C@H](CCC(=O)O)NC(=O)[C@H](CC(C)C)NC(=O)[C@H](Cc1c[nH]c2ccccc12)NC(=O)[C@@H]1CCCN1C(=O)CNC(=O)[C@@H]1CCC(=O)N1)C(=O)N[C@@H](CC(=O)O)C(=O)N[C@@H](Cc1ccccc1)C(=O)NCC(=O)O	/	/	.	.	/	/
CC(=O)OCC(=O)[C@@]1(O)CCC2C3C[C@H](C)C4=CC(=O)C=CC4(C)C3C(O)CC21C (stereo partly specified)	/	/	.	.	/	/
O=C1NN(c2ccc(Cl)cc2)C(=O)/C1=C\c1ccc(-c2cccc(C(=O)O)c2)o1	?	-69	?	.	.	24µM
COc1ccc(OC)c(C2C(C(=O)Nc3ccc(C)cc3)=C(C)Nc3nnnn32)c1 (stereo unspecified)	/	/	.	.	/	/
O=C(O)c1ccccc1-c1c2cc(Br)c(=O)c(Br)c-2oc2c(Br)c(O)c(Br)cc12	/	/	35µM	22µM	/	/
CCOc1ccc(C(=O)CC(Sc2ccc(C)cc2)C(=O)O)cc1 (stereo unspecified)	.	.	?	.	.	?
COc1cc(NC(=O)CCn2cnc3ccccc3c2=O)cc(OC)c1	/	/	.	.	/	/
CCCCC(=O)NC(c1ccc(Cl)cc1Cl)c1ccc2cccnc2c1O (stereo unspecified)	.	?	?	.	.	3.36µM
CN(C)CCCN1c2ccccc2CCc2ccc(Cl)cc21	.	.	.	.	.	.
Cc1ccc(S(=O)(=O)N2CCCc3cc(NS(=O)(=O)c4cc(F)ccc4F)ccc32)cc1	/	/	.	.	/	/
CCCCn1c(=O)nc2n(-c3ccc(Br)cc3)c3ccccc3cc-2c1=O	/	/	.	.	/	/
O=C(NN1C(=O)/C(=C/C=C/c2ccco2)SC1=S)c1ccncc1	?	-79	.	.	?	4.7µM
COCc1ccc(C(=O)NCC2(N3CCCCC3)CCCCC2)cc1	.	.	?	.	.	30µM
CC(=O)Nc1cccc(/C(C)=N\NC(=O)c2ccc(Cn3nc([N+](=O)[O-])c(Cl)c3C)o2)c1	.	.	?	.	.	21.2µM
Cc1cc(C)n(-c2nc3ccccc3s2)n1	.	.	.	.	.	.
O=C1C(=O)c2ccccc2C(O)=C1c1ccccc1F	.	.	.	.	.	.
SMILES	Rango-impB inh	PI5P4K alpha inh	VDR inhibitor	KAT2A inh	Rango release inh	PLK1 PBD inh
COc1cccc([C@@H]2Oc3ccc(OC)cc3C[C@H]2OC(=O)Nc2cc(OC)c(OC)c(OC)c2)c1	/	/	.	/	/	/
Cc1cc(NC(=O)COc2ccc3oc4ccccc4c3c2)no1	.	.	.	.	.	30µM
N#Cc1ccccc1-c1ccc2ncnc(NCc3cccs3)c2c1	/	/	.	.	/	/
O=C(CC(Nc1ccc(Cl)cc1Cl)C(=O)O)c1ccccc1 (stereo unspecified)	.	.	79µM	.	.	.
CSCCC(NC(=O)c1ccccc1)C(=O)OCC(=O)Nc1ccc(C)c(Cl)c1 (stereo unspecified)	.	.	?	.	.	21µM
CCOC(=O)C1=C(O)/C(=C/c2ccc(-c3ccccc3C(=O)O)o2)SC1=Nc1ccc(C)cc1	?	-99	79µM	.	?	?
Cc1ccc(/C=N/NC(=O)c2nnn(-c3nonc3N)c2CSc2ccccc2)cc1	.	.	.	.	.	.
CCOC(=O)c1c(NC(=O)c2cc(-c3ccc(Br)cc3)on2)sc(C)c1C	/	/	79µM	.	/	/
C=CCn1c(SCC(=O)Nc2ccc(N(C)C)cc2)nnc1-c1cccc(C)c1	.	.	89µM	.	.	.
O=C(O)CCC(=O)Nc1ccc(SSc2ccc(NC(=O)CCC(=O)O)cc2)cc1	.	.	?	.	.	0.947µM
Cn1c(=O)cc(NCCc2ccccc2)[nH]c1=O	.	.	.	.	.	.
Cc1ccccc1NCC(=O)N/N=C/c1c[nH]c2ccccc12	.	.	.	.	.	29.9µM
Cc1ccc(CNC(=O)c2nc(-c3ccc(Cl)cc3)n3c2CCCCC3)cc1	/	/	.	.	/	/
O=C1C(Cl)=C(NCC2CCCO2)C(=O)N1c1ccccc1 (stereo unspecified)	.	/	.	.	.	.
O=C(Nc1ccc(Nc2ccccc2)cc1)c1ccccc1F	.	.	.	.	.	.
O=C(O)/C(=C\c1cn(-c2ccccc2)nc1-c1cccnc1)NC(=O)c1ccccc1	.	.	.	.	.	.
CN(C)Cc1c(C(=O)N/N=C/c2ccc(-c3ccccc3)cc2)nnn1-c1nonc1N	.	.	?	.	.	21µM
CC1C=C[C@@H]2[C@H](C1)C(=O)N(Cc1ccccc1)[C@H]2c1ccccc1Br (stereo partly specified)	/	/	45µM	.	/	/
CCc1ccc(-n2c(CSc3nnnn3-c3ccccc3)nc3ccccc3c2=O)cc1	.	?	.	.	.	6µM
O=c1[nH]cnc2scc(-c3ccc(F)cc3)c12	.	.	.	.	.	.
O=C(c1cccc(S(=O)(=O)Nc2ccccc2Cl)c1)N1CCCCCC1	.	.	.	.	.	.
COC(=O)c1ccccc1NC(=S)N(C)C	.	.	.	.	.	.
BrC(=C\c1ccccc1)/C=N/N1CCN(c2ccccc2)CC1	.	.	79µM	.	.	.
NC(=S)N/N=C/c1cn(-c2ccccc2)nc1-c1cccnc1	.	-53.7	28.2µM	.	.	3.36µM
O=C(O)c1cc2cccc(S(=O)(=O)N3CCCCC3)c2cc1O	?	-63.9	.	.	.	.
Cc1ccc(CCNC(=O)CCn2nc(-c3ccc(Cl)cc3)ccc2=O)cc1	/	/	.	.	/	/
Oc1ccc(N=Nc2ccc3c(c2)OCCO3)c2cccnc12	.	?	.	.	.	26.7µM
